The source of these data is PubChem BioAssay AID602405 (Broad Institute, 2012).

As usually defined, the inhibition is the relative decrease from the control value, in per cent.

Screen size: about 360,000 compounds; about 350 (0.097%) were called active. For the sample, actives were picked, then their nearest neighbours and some compounds at random. Values without a mark were called inactive. No stated cut-off is given here; in the data, active means inhibition above about 16% (passing the limit was not always enough); inconclusive means no clear call, values can overlap the other calls; inactive means below that.

This test deals with UDP-N-acetylbacillosamine N-acetyltransferase PglD (Campylobacter jejuni). In words: C. jejuni PglD acetyltransferase inhibitors, primary screen, biochemical, DTNB colorimetric, single point (AID 602405). The note with it: purified PglD enzyme, DTNB colorimetric CoA detection; at 12.5 µM; stronger effect = higher value.
In the case of `CCOc1ccc(OCc2ccc(C(=O)N(C)c3ccccc3)o2)cc1`, the inhibition was 27.6% (active).

On to `O=C(CC1CC1)Nc1ccc2c(c1)[C@@H]1C[C@@H](CC(=O)NC3CCCCC3)O[C@@H](CO)[C@@H]1O2`, for which the inhibition was 0.63%.

For the molecule `CCCNC(=O)C[C@H]1C[C@@H]2c3cc(NC(=O)c4ccc5c(c4)OCO5)ccc3O[C@@H]2[C@@H](CO)O1`, the inhibition was -7.26%.

Regarding `CO[C@@H]1CN(C)C(=O)c2cc(NC(=O)C3CCC3)ccc2OC[C@H](C)N(Cc2nccs2)C[C@H]1C`, the inhibition is 0.477%.

Take `O=S1(=O)CC(NCc2ccccc2)C(Nc2ccc(Cl)cc2)C1` (stereo not drawn): the inhibition was 35.4% (active).

With `Cc1ccc(NC(=O)CNCc2ccccn2)cc1S(=O)(=O)N(C)C`, the inhibition is 20.4% (active).

As to `CC=Cc1ccc2n(c1=O)C[C@@H]1[C@@H](CO)[C@H](C(=O)N3CCCCC3)[C@H]2N1C(=O)C1CCC1` (mixture of isomers), the inhibition is 2.61%.

Take `C=CC1=C(C(=O)O)N2C(=O)[C@@H](NC(=O)/C(=N/OCC(=O)O)c3csc(N)n3)[C@H]2SC1`: the inhibition is 71% (active).

Take `CO[C@H]1CN(C)C(=O)c2ccc(NC(=O)c3cnccn3)cc2OC[C@@H](C)N(C(C)=O)C[C@H]1C`: the inhibition was -1.18%.

`C[C@H]1CCCCO[C@H](CN(C)CC2CC2)[C@@H](C)CN([C@@H](C)CO)C(=O)c2cc(NS(C)(=O)=O)ccc2O1`: the inhibition is 32%.

For the molecule `O=C(NCCc1ccc(Cl)cc1)C1CCCN1C(=O)NCc1ccccc1` (stereo not drawn), the inhibition is 1.86%.

As for `Cc1noc(C)c1NC(=O)Nc1ccc2c(c1)C(=O)N([C@@H](C)CO)C[C@H](C)[C@H](CN(C)Cc1ccc(C(=O)O)cc1)OCCCC[C@@H](C)O2`, the inhibition is 0.986%.

In the case of `Cc1noc(C)c1NC(=O)Nc1ccc2c(c1)CC(=O)N([C@H](C)CO)C[C@H](C)[C@H](CN(C)C(=O)NC(C)C)O2`, the inhibition is 2.55%.

For `CC(C)CNS(=O)(=O)c1ccc(CCC(=O)NCc2ccc(Cl)cc2)cc1`, the inhibition was 0.729%.

Regarding `CC=Cc1ccc2n(c1=O)C[C@H]1[C@H](CO)[C@@H](C(=O)NCc3ccncc3)N(Cc3cncnc3)[C@@H]21` (mixture of isomers), the inhibition was -1.52%.

Regarding `CCC(=O)Nc1ccc2c(c1)C(=O)N(C)[C@@H]1CC[C@@H](CC(=O)N[C@@H](C)c3ccccc3)O[C@@H]1CO2`, the inhibition is 2.31%.

Turning to `COc1ccc(S(=O)(=O)Nc2ccc3c(c2)C(=O)N([C@H](C)CO)C[C@@H](C)[C@H](CN(C)S(=O)(=O)c2ccc(C)cc2)O3)cc1`, the inhibition was 4.85%.

For `CCCNC(=O)N(C)C[C@@H]1Oc2cc(-c3ccccc3)ccc2S(=O)(=O)N([C@H](C)CO)C[C@H]1C`, the inhibition was 3.76%.

For `C[C@H]1CN([C@@H](C)CO)C(=O)c2cccc(NC(=O)Nc3ccccc3)c2O[C@H]1CN(C)S(=O)(=O)c1ccc(Cl)cc1`, the inhibition was 1.05%.

In the case of `N#C[C@H]1[C@@H](c2ccc(-c3ccccc3F)cc2)[C@H](CO)N1C(=O)c1ccccn1`, the inhibition was -0.127%.

With `COc1cccc(NC(=O)N(C)C[C@H]2Oc3ncc(C4=CCCCC4)cc3C(=O)N([C@H](C)CO)C[C@H]2C)c1`, the inhibition was 10.3%.

For `O=C(C[C@H]1CC[C@H](NC(=O)Nc2ccc(C(F)(F)F)cc2)[C@H](CO)O1)NCCN1CCCC1`, the inhibition was -2.91%.

Regarding `O=C(Nc1ccccc1F)N1C[C@H]2[C@@H](c3ccccc31)[C@@H](CO)N2C(=O)Cc1cccnc1`, the inhibition was 5.55%.

On to `C[C@@H]1CN([C@H](C)CO)S(=O)(=O)c2ccc(C#CCC3CCCC3)cc2O[C@H]1CN(C)Cc1ccc(C(=O)O)cc1`, for which the inhibition was 6.4%.

For the molecule `C[C@@H]1CN([C@@H](C)CO)S(=O)(=O)c2ccc(C#Cc3cccnc3)cc2O[C@@H]1CN(C)C(=O)CN(C)C`, the inhibition is 0.034%.

As to `CC(C)CC#Cc1ccc2c(c1)O[C@H](CN(C)C(=O)CC1CC1)[C@@H](C)CN([C@@H](C)CO)S2(=O)=O`, the inhibition is 0.792%.

As for `CCCNC(=O)[C@H]1[C@H](CO)[C@H]2Cn3c(ccc(C4=CCCC4)c3=O)[C@H]2N1C(=O)CC1CC1`, the inhibition was 0.913%.

As to `CCCNC(=O)Nc1ccc2c(c1)C(=O)N(C)C[C@H](OC)[C@H](C)CN[C@@H](C)CO2`, the inhibition is 1.64%.

Regarding `C[C@@H](NC(=O)[C@H]1[C@H](CO)[C@H]2Cn3c(cccc3=O)[C@H]2N1C(=O)C1CC1)c1ccccc1`, the inhibition was -3.9%.

On to `O=C([C@H]1[C@H](CO)[C@H]2Cn3c(cccc3=O)[C@@H]1N2Cc1cocn1)N1CCCCC1`, for which the inhibition was -0.522%.

On to `CCCNC(=O)N1[C@H](C#N)[C@@H](c2ccc(C3=CCCC3)cc2)[C@H]1CO`, for which the inhibition was 10.3%.

Take `CCCNC(=O)N(C)C[C@H]1Oc2ncc(-c3cccc(C#N)c3)cc2C(=O)N([C@@H](C)CO)C[C@H]1C`: the inhibition was 0.216%.

On to `CN1C(=O)c2cc(NC(=O)C3CCCCC3)ccc2OC[C@H]2O[C@@H](CC(=O)NC3CCCC3)CC[C@@H]21`, for which the inhibition was -4.23%.

Regarding `CCCc1cn(CC[C@@H]2CC[C@H](NS(=O)(=O)c3ccccc3Cl)[C@H](CO)O2)nn1`, the inhibition is -0.55%.

As for `CC(C)CN(C[C@@H]1N[C@@H](CO)[C@H]1c1ccccc1)C(=O)CN(C)C`, the inhibition is 5.57%.

On to `Cc1noc(C)c1NC(=O)N(C)C[C@H]1OCCCC[C@H](C)Oc2ccc(NC(=O)Nc3ccc4c(c3)OCO4)cc2C(=O)N([C@H](C)CO)C[C@@H]1C`, for which the inhibition was 3.46%.

Consider `CCOc1ccc(OCc2ccc(C(=O)Nc3cccc(C)n3)o2)cc1`, for which the inhibition was 1.24%.

For the molecule `COCC(=O)Nc1ccc2c(c1)OC[C@H](C)N(C)C[C@@H](C)[C@@H](OC)CN(C)C2=O`, the inhibition is -0.767%.

In the case of `COc1ccc(S(=O)(=O)N[C@@H]2CC[C@H](CC(=O)N3CCc4ccccc4C3)O[C@H]2CO)cc1`, the inhibition is -0.563%.

For `CCCOc1ccc(F)cc1-c1cc(C(=O)Nc2ccc(F)cc2)[nH]n1`, the inhibition was 21.5% (active).

In the case of `COc1ccc(NC(=O)Nc2cccc3c2O[C@H](CN(C)C(=O)Nc2cccc4ccccc24)[C@H](C)CN([C@H](C)CO)C3=O)cc1`, the inhibition was 2.27%.

On to `C[C@@H]1CN([C@@H](C)CO)C(=O)c2c(c3ccccc3n2C)-c2ccccc2CO[C@H]1CN(C)C(=O)N[C@H](C)c1ccccc1`, for which the inhibition is -3.17%.

In the case of `Cc1noc(C)c1NC(=O)N(C)C[C@@H]1Oc2ccc(NS(C)(=O)=O)cc2C(=O)N([C@H](C)CO)C[C@@H]1C`, the inhibition is -1.3%.

Consider `COc1ccc(S(=O)(=O)N(C)C[C@H]2OCCCC[C@H](C)Oc3ccc(NC(=O)Nc4ccc(F)cc4)cc3C(=O)N([C@@H](C)CO)C[C@H]2C)cc1`, for which the inhibition is -0.001%.

In the case of `O=C(NCc1ccncc1)C1CCN(C(=O)c2cccc(Cl)c2)CC1`, the inhibition is 22.3% (active).

Regarding `CCCOc1ccc(F)cc1-c1cc(C(=O)Nc2ccc(F)c(Cl)c2)[nH]n1`, the inhibition was -24.9%.

Turning to `C[C@@H]1CN([C@H](C)CO)C(=O)Cc2cc(NS(=O)(=O)c3cccs3)ccc2O[C@H]1CN(C)C(=O)Nc1ccc2c(c1)OCO2`, the inhibition is 2.77%.

As for `COc1ccc(S(=O)(=O)NC(C)C(=O)N2CCCCCC2)cc1` (stereo not drawn), the inhibition is 2.86%.

As to `C[C@H](O)C#Cc1ccc2c(c1)O[C@@H](CN(C)C(=O)C1CCCCC1)[C@H](C)CN([C@@H](C)CO)S2(=O)=O`, the inhibition is -1%.

Regarding `CCCNC(=O)N1C[C@@H]2[C@H](c3ccccc31)[C@@H](CO)N2C(=O)NC(C)C`, the inhibition was 4.12%.

For `COc1ccc(NC(=O)Nc2ccc3c(c2)C(=O)N([C@@H](C)CO)C[C@H](C)[C@H](CN(C)C(=O)Nc2ccccc2)OCCCC[C@@H](C)O3)cc1`, the inhibition is 1.95%.

Take `CC(NC(=O)c1ccc(Cl)cc1)C(=O)N1CCCCC1` (stereo not drawn): the inhibition was 24% (active).

For the molecule `COc1ccc(CNC(=O)CN2C(=O)c3ccccc3S2(=O)=O)cc1`, the inhibition is -2.12%.

Consider `CN1C(=O)c2cc(NC(=O)c3cccc(F)c3)ccc2OC[C@@H]2O[C@H](CC(=O)N3CCc4ccccc4C3)CC[C@@H]21`, for which the inhibition was -1.96%.

Take `COc1ccccc1S(=O)(=O)N1CC[C@@H]2[C@H](CO)Nc3ccc(-c4ccccc4F)cc3[C@@H]21`: the inhibition was 2.37%.

Turning to `COc1ccc(CNC(=O)C2CCN(C(=O)c3ccccc3)CC2)cc1`, the inhibition is -3.01%.

As to `COc1ccc(-c2ccc3c(c2)O[C@@H](CN(C)CC2CCOCC2)[C@@H](C)CN([C@@H](C)CO)S3(=O)=O)cc1`, the inhibition was -0.251%.

Turning to `Cc1ccc(S(=O)(=O)N2CCC(C(=O)NCC3CCCO3)CC2)cc1` (stereo not drawn), the inhibition is 34.1% (active).

As for `COc1ccc(NC(=O)Nc2cccc3c2O[C@H](CN(C)S(=O)(=O)c2ccc(F)cc2)[C@H](C)CN([C@H](C)CO)C3=O)cc1`, the inhibition was 2.54%.

`O=C(NC[C@@H]1[C@H](c2ccccc2)[C@H](CO)N1CC1CCCC1)c1cccnc1`: the inhibition is 1.03%.

On to `COc1ccc(NC(=O)CN(C)C(=O)c2ccc(COc3ccccc3)o2)cc1`, for which the inhibition was -2.65%.

As for `CCCC(=O)Nc1ccc(C(=O)NCCCn2ccnc2)cc1`, the inhibition is -0.628%.

With `C[C@@H]1CN([C@H](C)CO)C(=O)Cc2cc(NC(=O)C3CCCCC3)ccc2O[C@@H]1CN(C)S(C)(=O)=O`, the inhibition is 56.5%.

Turning to `C[C@H](CO)N1C[C@H](C)[C@H](CN(C)S(=O)(=O)c2ccccc2)Oc2cc(Br)ccc2S1(=O)=O`, the inhibition is -0.169%.

Consider `COc1cccc(C(=O)Nc2ccc3c(c2)C(=O)N(C)[C@H]2CC[C@H](CC(=O)N[C@@H](C)c4ccccc4)O[C@H]2CO3)c1`, for which the inhibition was 0.936%.

Take `COc1cccc(S(=O)(=O)N[C@H]2C=C[C@H](CC(=O)NC3Cc4ccccc4C3)O[C@@H]2CO)c1`: the inhibition is -1.14%.

For the molecule `C[C@H]1CCCCO[C@@H](CN(C)C(=O)Nc2cccc3ccccc23)[C@@H](C)CN([C@@H](C)CO)C(=O)c2cc(NS(=O)(=O)c3ccc(Cl)cc3)ccc2O1`, the inhibition was 19.9%.

As to `COc1cccc(S(=O)(=O)N[C@@H]2C=C[C@H](CC(=O)NC3CCC3)O[C@H]2CO)c1`, the inhibition is -3.06%.
